These results are taken from article PMC7862700, “An all-to-all approach to the identification of sequence-specific readers for epigenetic DNA modifications on cytosine”.

Assay in all cases: DAPPL (digital affinity profiling via proximity ligation, sequencing); 10 mM Tris-HCl pH 7.5, 50 mM NaCl, 1 mM DTT, 4% glycerol, room temperature, 30 min; GST-TFs on glutathione beads, 16-mer random dsDNA library, 0.1% formaldehyde crosslink after washing; high values mean tight binding
Holding throughout (details): protein: recombinant; tags: N-terminal GST; dsDNA, one strand shown

The target of one assay is T1, ERF (Homo sapiens, UniProt P50548 1-548).
T1 sequence: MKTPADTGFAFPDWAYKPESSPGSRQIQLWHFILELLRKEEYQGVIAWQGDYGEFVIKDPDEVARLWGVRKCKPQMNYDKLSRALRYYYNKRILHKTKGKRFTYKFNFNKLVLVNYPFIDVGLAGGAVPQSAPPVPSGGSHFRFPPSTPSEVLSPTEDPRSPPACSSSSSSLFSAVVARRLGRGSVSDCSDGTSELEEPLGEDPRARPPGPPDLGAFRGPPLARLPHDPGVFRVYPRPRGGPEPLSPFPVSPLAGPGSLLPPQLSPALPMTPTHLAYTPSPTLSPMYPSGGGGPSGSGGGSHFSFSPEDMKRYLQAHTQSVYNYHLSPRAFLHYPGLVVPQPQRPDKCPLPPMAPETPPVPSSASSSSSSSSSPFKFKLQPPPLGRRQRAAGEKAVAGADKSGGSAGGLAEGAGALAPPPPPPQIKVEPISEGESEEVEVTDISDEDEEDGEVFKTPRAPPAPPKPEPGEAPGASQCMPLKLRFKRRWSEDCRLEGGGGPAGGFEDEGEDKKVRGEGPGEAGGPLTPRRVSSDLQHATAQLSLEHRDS
The method, boiled down: (§1)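 A tag-only sample was pooled with DNA-barcoded human transcription factors that had been expressed in yeast as GST fusions and captured on glutathione beads. The pools were incubated for 30 min at room temperature with 200 nmole of a random double-stranded 16-mer DNA library in Tris/NaCl/DTT/glycerol buffer, then washed, crosslinked with 0.1% formaldehyde, proximity-ligated (BsaI/T4 ligase, 1 h, 37 °C), PCR-amplified and sequenced on an Illumina NextSeq500. Binding signal is each hexamer's read frequency for a factor divided by its frequency for the tag-only sample.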

A further assay deals with T2, ETV3L (Homo sapiens, UniProt Q6ZN32 1-361).
T2 sequence: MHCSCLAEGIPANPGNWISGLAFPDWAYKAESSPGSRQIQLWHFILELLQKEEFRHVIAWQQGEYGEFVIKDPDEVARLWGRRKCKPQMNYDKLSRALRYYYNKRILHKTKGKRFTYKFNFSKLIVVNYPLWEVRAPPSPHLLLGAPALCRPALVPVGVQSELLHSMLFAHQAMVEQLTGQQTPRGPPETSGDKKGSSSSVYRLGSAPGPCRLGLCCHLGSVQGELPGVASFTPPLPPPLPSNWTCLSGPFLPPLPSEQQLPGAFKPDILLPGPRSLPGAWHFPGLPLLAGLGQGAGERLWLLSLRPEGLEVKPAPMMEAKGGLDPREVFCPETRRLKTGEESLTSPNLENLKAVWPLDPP
The procedure, abridged: as §1

For a further assay, the target named is T3, ETS2 (Homo sapiens, UniProt P15036 1-469).
T3 sequence: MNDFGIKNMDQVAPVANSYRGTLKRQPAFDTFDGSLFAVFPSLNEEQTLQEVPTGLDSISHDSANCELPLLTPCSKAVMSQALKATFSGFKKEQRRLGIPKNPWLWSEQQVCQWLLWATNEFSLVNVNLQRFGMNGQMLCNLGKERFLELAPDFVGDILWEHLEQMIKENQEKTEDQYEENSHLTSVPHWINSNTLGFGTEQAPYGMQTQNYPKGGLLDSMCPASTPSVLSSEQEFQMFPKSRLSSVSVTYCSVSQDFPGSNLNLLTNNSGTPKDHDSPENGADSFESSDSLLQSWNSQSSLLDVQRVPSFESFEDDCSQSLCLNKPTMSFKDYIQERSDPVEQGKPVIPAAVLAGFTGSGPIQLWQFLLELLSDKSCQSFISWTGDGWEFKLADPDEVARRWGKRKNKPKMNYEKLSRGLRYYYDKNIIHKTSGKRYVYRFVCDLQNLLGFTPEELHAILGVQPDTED
The procedure, abridged:
as §1

In a further assay the target is T4, SPDEF (Homo sapiens, UniProt O95238 1-335).
T4 sequence: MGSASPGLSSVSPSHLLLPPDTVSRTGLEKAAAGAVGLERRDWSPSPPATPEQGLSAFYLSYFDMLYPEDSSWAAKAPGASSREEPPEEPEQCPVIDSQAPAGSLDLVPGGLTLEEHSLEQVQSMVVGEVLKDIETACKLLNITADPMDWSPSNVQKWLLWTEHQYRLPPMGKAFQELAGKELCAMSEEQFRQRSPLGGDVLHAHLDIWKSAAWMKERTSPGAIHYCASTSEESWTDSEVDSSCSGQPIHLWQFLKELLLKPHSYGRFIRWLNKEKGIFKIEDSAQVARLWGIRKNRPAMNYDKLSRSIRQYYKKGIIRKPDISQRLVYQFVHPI
The method, boiled down:
as §1

The target in a further assay is T5, ETV7 (Homo sapiens, UniProt Q9Y603 1-341).
T5 sequence: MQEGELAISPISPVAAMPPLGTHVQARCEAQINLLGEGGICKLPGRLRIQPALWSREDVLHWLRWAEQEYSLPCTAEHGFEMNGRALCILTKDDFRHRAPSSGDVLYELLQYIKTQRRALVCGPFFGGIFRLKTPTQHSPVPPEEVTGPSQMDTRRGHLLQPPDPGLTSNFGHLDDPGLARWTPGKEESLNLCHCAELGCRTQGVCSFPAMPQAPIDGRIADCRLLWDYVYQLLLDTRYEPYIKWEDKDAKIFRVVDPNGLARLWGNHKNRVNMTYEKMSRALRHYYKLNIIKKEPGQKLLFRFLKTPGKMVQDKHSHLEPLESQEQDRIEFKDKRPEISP
The method, boiled down:
as §1

The target of another assay is T6, ELF5 (Homo sapiens, UniProt Q9UKW6-2 1-255).
T6 sequence: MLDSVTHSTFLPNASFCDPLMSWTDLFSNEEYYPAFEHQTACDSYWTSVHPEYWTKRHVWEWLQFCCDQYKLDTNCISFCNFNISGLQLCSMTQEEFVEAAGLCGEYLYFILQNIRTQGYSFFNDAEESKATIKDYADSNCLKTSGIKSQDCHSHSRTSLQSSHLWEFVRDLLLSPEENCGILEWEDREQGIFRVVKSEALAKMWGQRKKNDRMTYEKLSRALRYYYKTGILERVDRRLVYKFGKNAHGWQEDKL
The method, boiled down: as §1

In another assay the target is T7, ETV3 (Homo sapiens, UniProt P41162-2 1-143).
T7 sequence: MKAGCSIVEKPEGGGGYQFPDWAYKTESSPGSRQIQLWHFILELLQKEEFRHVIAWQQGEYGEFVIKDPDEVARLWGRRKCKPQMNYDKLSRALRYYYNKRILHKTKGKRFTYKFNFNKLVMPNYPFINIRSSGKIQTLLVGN
The method, boiled down: as §1

A further assay addresses ETV6 (Homo sapiens, UniProt P41212 1-452). The procedure, abridged:
as §1

Chain of ETV6 (P41212 whole entry): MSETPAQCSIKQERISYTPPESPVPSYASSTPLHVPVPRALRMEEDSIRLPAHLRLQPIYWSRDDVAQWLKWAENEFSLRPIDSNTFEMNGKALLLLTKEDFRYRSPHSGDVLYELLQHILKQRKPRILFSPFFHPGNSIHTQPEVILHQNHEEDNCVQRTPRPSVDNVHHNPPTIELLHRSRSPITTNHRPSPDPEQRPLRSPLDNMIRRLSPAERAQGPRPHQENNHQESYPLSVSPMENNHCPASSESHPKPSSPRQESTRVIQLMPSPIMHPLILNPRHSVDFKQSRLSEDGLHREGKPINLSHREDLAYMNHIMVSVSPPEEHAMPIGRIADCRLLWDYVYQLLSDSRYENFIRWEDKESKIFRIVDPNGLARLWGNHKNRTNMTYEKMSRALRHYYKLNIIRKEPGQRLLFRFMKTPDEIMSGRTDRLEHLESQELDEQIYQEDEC

As for GTACAA, the binding signal was 1.03 fold enrichment (6-mer frequency, TF over GST control) with ERF; 1.09 fold enrichment (6-mer frequency, TF over GST control) in the assay with ETV3L; 1.1 fold enrichment (6-mer frequency, TF over GST control) in the assay with ETS2; 1.06 fold enrichment (6-mer frequency, TF over GST control) with SPDEF; 1.12 fold enrichment (6-mer frequency, TF over GST control) with ETV7; 1.03 fold enrichment (6-mer frequency, TF over GST control) with ELF5. Further, the binding signal was 1.11 fold enrichment (6-mer frequency, TF over GST control) with ETV3 and 1.15 fold enrichment (6-mer frequency, TF over GST control) in the assay with ETV6.
For the sequence CGTCTT, the binding signal with ERF was 1.24 fold enrichment (6-mer frequency, TF over GST control); with ETV3L it was 1.4 fold enrichment (6-mer frequency, TF over GST control); with ETS2 it was 1.4 fold enrichment (6-mer frequency, TF over GST control); in the assay with SPDEF, 1.48 fold enrichment (6-mer frequency, TF over GST control); in the assay with ETV7, 1.41 fold enrichment (6-mer frequency, TF over GST control); with ELF5, 1.5 fold enrichment (6-mer frequency, TF over GST control). For the same sequence, the binding signal was 1.44 fold enrichment (6-mer frequency, TF over GST control) with ETV3 and 1.5 fold enrichment (6-mer frequency, TF over GST control) with ETV6.
For TGCTTA, the binding signal in the assay with ERF is 1.1 fold enrichment (6-mer frequency, TF over GST control); with ETV3L, 1.09 fold enrichment (6-mer frequency, TF over GST control); with ETS2 it was 1.1 fold enrichment (6-mer frequency, TF over GST control); with SPDEF, 1.18 fold enrichment (6-mer frequency, TF over GST control); with ETV7, 1.12 fold enrichment (6-mer frequency, TF over GST control); with ELF5, 1.03 fold enrichment (6-mer frequency, TF over GST control). Further, the binding signal was 1.18 fold enrichment (6-mer frequency, TF over GST control) with ETV3 and 1.1 fold enrichment (6-mer frequency, TF over GST control) in the assay with ETV6.
In the case of TTATAA, the binding signal is 1.15 fold enrichment (6-mer frequency, TF over GST control) with ERF; 1.19 fold enrichment (6-mer frequency, TF over GST control) with ETV3L; 1.2 fold enrichment (6-mer frequency, TF over GST control) with ETS2; 1.17 fold enrichment (6-mer frequency, TF over GST control) in the assay with SPDEF; 1.21 fold enrichment (6-mer frequency, TF over GST control) in the assay with ETV7; 1.19 fold enrichment (6-mer frequency, TF over GST control) with ELF5. Moreover, the binding signal in the assay with ETV3 was 1.16 fold enrichment (6-mer frequency, TF over GST control); with ETV6, 1.19 fold enrichment (6-mer frequency, TF over GST control).
Regarding ATCCGA, the binding signal with ERF is 1.22 fold enrichment (6-mer frequency, TF over GST control); with ETV3L it was 1.24 fold enrichment (6-mer frequency, TF over GST control); with ETS2, 1.08 fold enrichment (6-mer frequency, TF over GST control); with SPDEF, 1.26 fold enrichment (6-mer frequency, TF over GST control); in the assay with ETV7 it was 1.15 fold enrichment (6-mer frequency, TF over GST control); in the assay with ELF5, 1.25 fold enrichment (6-mer frequency, TF over GST control). The binding signal was 1.11 fold enrichment (6-mer frequency, TF over GST control) with ETV3 and 1.24 fold enrichment (6-mer frequency, TF over GST control) with ETV6.
With TTTCCA, the binding signal with ERF was 1.32 fold enrichment (6-mer frequency, TF over GST control); with ETV3L, 1.41 fold enrichment (6-mer frequency, TF over GST control); in the assay with ETS2, 1.38 fold enrichment (6-mer frequency, TF over GST control); in the assay with SPDEF, 1.29 fold enrichment (6-mer frequency, TF over GST control); with ETV7, 1.35 fold enrichment (6-mer frequency, TF over GST control); in the assay with ELF5, 1.43 fold enrichment (6-mer frequency, TF over GST control). Besides, the binding signal in the assay with ETV3 was 1.45 fold enrichment (6-mer frequency, TF over GST control); with ETV6, 1.54 fold enrichment (6-mer frequency, TF over GST control).
As for AATTTT, the binding signal with ERF was 1.36 fold enrichment (6-mer frequency, TF over GST control); in the assay with ETV3L, 1.3 fold enrichment (6-mer frequency, TF over GST control); with ETS2 it was 1.23 fold enrichment (6-mer frequency, TF over GST control); with SPDEF it was 1.22 fold enrichment (6-mer frequency, TF over GST control); in the assay with ETV7 it was 1.14 fold enrichment (6-mer frequency, TF over GST control); in the assay with ELF5, 1.23 fold enrichment (6-mer frequency, TF over GST control). In addition, the binding signal with ETV3 is 1.2 fold enrichment (6-mer frequency, TF over GST control); in the assay with ETV6, 1.13 fold enrichment (6-mer frequency, TF over GST control).
